# Bioassay records deposited in PubChem by several laboratories.
# In the library only some 4.8% were active in any assay of this set; here they are far more common.
# NALP1 inh = NALP1 inflammasome inhibitors in reconstituted yeast, colorimetric, S. cerevisiae, triplicate retest. AID 2071, 2009. S. cerevisiae NALP1/ASC/caspase-1 growth, X-gal OD620, 72 h. hit rate 0.61% among 280,000. inhibition, % at 10 µM; in the data active means inhibition mostly above about 24%, no sharp cut-off; inactive means mostly below about 32%
# SKKanGAS inh = S. pyogenes SKKanGAS growth inhibitors in kanamycin, primary screen, streptokinase expression inhibitor project, SKKanGAS strain, BacTiter-Glo luminescence; inhibition, % at 7.5 µM; 6 h; hit rate 1.3% among 300,000; AID 1662, 2009;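 active means mean replicate score, as percent of positive control median, at least 50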;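 further: strain carries kanamycin resistance gene driven by streptokinase promoter and grows in 40 µg/ml kanamycin; loss of luminescence reflects streptokinase promoter inhibition or plain growth inhibition; 0% = median of DMSO wells and 100% = positive control at its reference dose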
# tim23-1 inh = growth inhibitors of tim23-1 mutant yeast, primary screen, luminescence, uHTS. S. cerevisiae tim23-1 growth, BacTiter-Glo luminescence, 24 h. inhibition, % at 20 µM. hit rate 1.3% among 330,000. AID 463212, 2010;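 active means growth inhibition of the mutant yeast at or above 50%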;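 further: temperature-sensitive mutant grown at 25 °C; plate controls were DMSO-treated mutant yeast for no effect and medium wells lacking yeast for full effect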
# tim10-1 inh = growth inhibitors of tim10-1 mutant yeast, primary screen, luminescence, uHTS; S. cerevisiae tim10-1 ts strain growth, BacTiter-Glo, 24 h; inhibition, % at 20 µM; hit rate 2.2% among 330,000; AID 463190, 2010;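 active means inhibition of at least 40%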;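 further: mutant grown at 25 °C; 0% = DMSO wells with yeast and 100% = wells holding no yeast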
# TIM10 inh = growth inhibitors of isogenic TIM10 control yeast, primary screen, counter-screen for tim10-1 yeast inhibitor project, luminescence, uHTS. S. cerevisiae TIM10 strain growth, BacTiter-Glo luminescence, 24 h. inhibition, % at 10 µM. hit rate 1.4% among 330,000;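 active means inhibition of 40% or more at the single tested concentration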;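 further: wild-type TIM10 isogenic control strain grown at permissive 25 °C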
# PfHsp90 yeast 2 = growth inhibition of PfHsp90-expressing yeast, primary screen, antimalarial PfHsp90 inhibitor project, S. cerevisiae, BacTiter-Glo luminescence, single point, set 2. BacTiter-Glo ATP, 48 h; yeast lacking PDR1 and PDR3 efflux regulators. inhibition, % at 9.4 µM. hit rate 0.32% among 310,000. AID 504621, 2011;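 active means every replicate shows inhibition above about 80%, whatever the replicate mean, limit read from the data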;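 further: 0% = DMSO neutral controls and 100% = 20 µM radicicol positive controls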
# tim23-1 conf = tim23-1 mutant yeast growth inhibitors, confirmation, luminescence, single concentration. inhibition, % at 20 µM. shares compounds with tim23-1 inh. AID 463218, 2010. hit rate 83% among 4,400. S. cerevisiae tim23-1 growth, BacTiter-Glo luminescence, 24 h;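 active means inhibition above about 39% in either of two replicate wells at 20 µM, limit read from the data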;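 further: temperature-sensitive tim23-1 mutant grown at 25 °C; 0% = DMSO wells with yeast and 100% = medium wells without yeast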
# Starred values were filed as active, the others as inactive; ? = inconclusive; . = not tested or not shown.
SMILES,NALP1 inh,SKKanGAS inh,tim23-1 inh,tim10-1 inh,TIM10 inh,PfHsp90 yeast 2,tim23-1 conf
Cc1cccc(CSc2ncnc3nc[nH]c23)c1,19.6,1.3,-12.3,4.8,1.3,17.5,.
COc1cccc(CN(C)C(=O)CN2C(=O)NC3(CCCc4ccccc43)C2=O)c1 (stereo unspecified),.,.,-9.8,-8.5,-3.2,.,.
COC(=O)c1ccc(NC(=O)CSc2nc(=O)n3cccc(C)c3n2)cc1,.,-6.5,71.7*,-14.5,-9.2,.,52.8*
CC1=NN(c2ccccc2)C(=O)/C1=C/c1cccs1,28.6,4.9,56.9*,7.1,20.9,23.5,52.1*
Cc1ccccc1CS(=O)(=O)c1ncc(Cl)c(C(=O)Nc2ccc(F)cc2)n1,15.2,-12.3,61.9*,-1.1,5.7,114.4*,-23.2
Cc1ccc(C(=O)Nc2nc(-c3ccccn3)cs2)s1,.,.,61.7*,10.4,1.0,72.7,55.2*
c1ccc(CCc2nn3c(C4COc5ccccc5O4)nnc3s2)cc1 (stereo unspecified),-7.1,-7.8,11.2,34.2,11.7,8.0,.
COc1cc2c(cc1OC)CN(CC(=O)Nc1ccccc1C(=O)NC1CC1)CC2,.,.,-6.9,-0.9,-3.4,-6.1,.
COc1ccc(C2=NN(CC(=O)NCC(OC)OC)C(=O)CC2)cc1,-4.8,-2.8,4.2,-1.5,-15.9,12.9,.
O=C(CSc1ccccc1)Nc1ccc2c(c1)OCCO2,0.1,0.0,24.3,-9.9,-8.6,-20.9,.
CCNc1nc(N)c(C(=O)C23CC4CC(CC(C4)C2)C3)s1,-8.5,11.6,61.2*,30.8,27.9,2.9,54.2*
COc1ccccc1C(=O)Nc1nnc(SCC(=O)NCC2CCCO2)s1 (stereo unspecified),9.4,?,-1.1,-17.3,0.1,-7.7,.
COC(=O)C1(Cc2ccccc2)NC(c2ccc(F)cc2)C2C(=O)N(C)C(=O)C21 (stereo unspecified),6.5,4.2,23.2,18.7,5.3,-4.6,.
CCCCN1C(=O)C(=O)c2cc(Cl)ccc21,.,.,58.7*,18.4,25.5,-0.5,55.2*
Cc1cccc(/C=C2\Sc3ccc(C(=O)N4CCC(C(N)=O)CC4)cc3N(C)C2=O)c1,6.8,-3.4,0.0,3.1,3.9,-4.5,.
CCN(CC)CCOC(=O)c1ccc(NC(=O)C2(c3ccccc3)CCCC2)cc1,4.4,1.7,95.2*,-0.2,10.0,-1.1,4.8
C/C(=N\NC(=O)CSc1ncccn1)c1ccc2c(c1)OCCO2,20.4,-4.4,53.1*,-0.6,-14.5,-4.7,15.2
O=C(N/N=C/c1cc([N+](=O)[O-])ccc1O)c1cc(-c2ccccc2)nc2ccccc12,11.5,89.7*,57.5*,38.6,35.6,-19.7,58.3*
Oc1ccc(Cl)cc1CNc1cnc2ccccc2c1,-1.2,26.7,61.6*,-2.3,25.6,-22.2,64.5*
Cc1ccc(S(=O)(=O)NC23CC4CC(CC(C4)C2)C3)cc1,.,.,50.5*,14.8,22.2,-50.0,52.1*
Cc1ccc2c(c1)C(=O)C(=O)N2c1ccc(Cl)cc1,.,.,66.1*,12.5,23.9,5.0,75.3*
O=C(O)c1cccc(N/N=C(\N=Nc2ccccc2)c2ccccc2)c1,.,21.4,52.9*,34.3,3.0,0.2,45.9*
O=c1oc(-c2ccccc2F)nc2c1cnn2-c1ccccc1,7.3,-10.0,55.8*,32.9,39.3,-12.2,54.0*
COc1ccc2c(=O)c(-c3ccc(OC)c(OC)c3)coc2c1,16.0,0.6,9.7,27.7,8.4,14.7,.
CCCc1nnc(NC(=O)c2nc(S(=O)(=O)Cc3cccc(C)c3)ncc2Cl)s1,-23.9,2.9,6.4,23.1,7.3,4.0,.
SMILES,NALP1 inh,SKKanGAS inh,tim23-1 inh,tim10-1 inh,TIM10 inh,PfHsp90 yeast 2,tim23-1 conf
CCCC(=O)Nc1cc(-c2nn(C)c(=O)c3ccccc23)ccc1N1CCCCC1,.,-2.2,18.2,24.5,22.5,-1.4,.
Cc1n[nH]c(C)c1CCc1nc2c3ccccc3nc(SCC(=O)Nc3ccccc3F)n2n1,-3.5,5.2,8.8,18.3,9.6,-26.4,.
COc1cc(C#Cc2c(-c3cncn3C)n(C)c3ccc(-c4cc(OC)c(OC)c(OC)c4)cc23)cc(OC)c1,.,.,22.9,13.7,10.2,12.2,.
O=C(Nc1ccc(F)cc1)c1nc(S(=O)(=O)Cc2ccccc2)ncc1Cl,-12.5,-5.7,60.8*,30.7,3.2,96.4*,-126.2
C#Cc1ccc(C(=O)NCc2ccc(N3CCCC3=O)cc2)cc1,2.3,7.5,-22.5,-25.6,-17.1,3.2,.
Cc1c(Cl)cccc1NCC(=O)Nc1ccc(Cl)cc1F,15.8,-14.7,54.4*,26.1,30.2,0.0,41.9*
Cc1cccc(OCCN2C(=O)C(=O)c3cc(C)ccc32)c1,-7.6,7.2,50.8*,10.6,11.8,-8.5,48.6*
Cc1c(O)c(CN2CCCC2)cc2c3c(c(=O)oc12)CCC3,20.8,-12.3,53.4*,20.2,9.0,7.0,35.5
COCCN1C(=O)/C(=C/c2ccc(N3CCCC3)cc2)SC1=S,-12.1,.,3.0,14.9,0.5,-14.8,.
O=C(CSc1nnc(SCC(=O)c2ccco2)s1)c1ccco1,8.9,13.1,29.1,27.2,-3.1,3.4,.
O=C(Nc1cc(Cl)ccc1O)C1CC(c2ccccc2Cl)=NO1 (stereo unspecified),14.9,-2.2,51.6*,23.8,33.2,-10.3,72.8*
Cc1ccc(C(=O)NS(=O)(=O)c2ccccc2)cc1,20.3,5.4,14.7,16.3,-3.4,12.9,.
CCN(CC)CCCN(Cc1cc2cc3c(cc2[nH]c1=O)OCO3)C(=S)NCCCOC,3.5,6.7,8.8,-3.6,4.0,-15.4,.
CC(C)N1C(=O)/C(=C\c2nc3ccccc3c(=O)n2-c2ccccc2)c2ccccc21,19.3,2.1,.,.,.,-3.4,.
CC(C)(C)c1csc(NC(=O)c2cccs2)n1,36.2,17.6,55.6*,-14.0,35.8,29.4,34.1
